Consider 6 compounds from PubChem BioAssay (Tox21).

Active and inactive are the calls of the source. Unless noted, calls come from the whole dose curve; as a rule, active = well fitted curve in the direction sought with a large enough effect in the repeat runs; inconclusive = weak or mixed curves; inactive = no such curve, though single readings can be large; an effect the other way counts as inactive or inconclusive.

Assay [1] in a line: qHTS assay to test for compound auto fluorescence at 535 nm (green) in HepG2 cells (AID 720675). A general note: Quantitative high-throughput screening tests each substance at several concentrations.
Assay [2] in a line: qHTS assay to test for compound auto fluorescence at 590 nm (red) in HEK293 cells (AID 720679). The method in brief:
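Each well held 2,000 HEK293 cells in medium containing 10% dialyzed FBS. Following 4-5 hr attachment at 37C, 23 nL test compound or DMSO was added; plates sat overnight, and red fluorescence (540/590nm) was recorded.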

A short description of assay [3]: qHTS assay for identifying genotoxic compounds that show differential cytotoxicity against isogenic chicken DT40 cell lines with known DNA damage response pathways - Rev3 mutant cell line (AID 743014). Note: nearly all actives have a fitted effect of over 55% in size. Note: potency is the fitted concentration of half-maximal effect.
Assay [4] in a line: qHTS assay for identifying genotoxic compounds that show differential cytotoxicity against isogenic chicken DT40 cell lines with known DNA damage response pathways - Rad54/Ku70 mutant cell line (AID 743015). Note: nearly all actives have a fitted effect of over 60% in size. Note: potency is the fitted concentration of half-maximal effect.
A short description of assay [5]: qHTS assay to identify small molecule antagonists of the androgen receptor (AR) signaling pathway - cell viability counter screen (AID 743033; note: nearly all actives have a fitted effect of over 45% in size).
Assay [6] in a line: qHTS assay to identify small molecule antagonists of the androgen receptor (AR) signaling pathway using the MDA cell line - cell viability counter screen (AID 743041; note: nearly all actives have a fitted effect of over 45% in size). The method in brief: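 MDA-kb2 AR-luc cells (MMTV-luciferase, AR/GR responsive) treated with compounds plus R1881 agonist for 16 h at 37C. CellTiter-Fluor added at 15.5 h; fluorescence read after 30 min in the same wells.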

Assay [7] can be described thus: qHTS assay to identify small molecule antagonists of the thyroid receptor (TR) signaling pathway (AID 743065). Note: nearly all actives have a fitted effect of over 55% in size. Note: potency is the fitted concentration of half-maximal effect. The method in brief: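 GH3.TRE-Luc rat pituitary cells (two TREs driving luciferase) were dosed with compound, then stimulated with 1 nM T3 (final) for 23.5 h at 37 C. ONE-Glo luminescence was the read-out, with CellTiter-Fluor fluorescence as the cytotoxicity counter-screen.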

For assay [8], the system named is thyroid hormone receptor (rat, GH3 cells). In words: qHTS assay to identify small molecule agonists of the thyroid receptor (TR) signaling pathway (AID 743066; calls by dose curve).
The nature of assay [9]: qHTS assay to identify small molecule antagonists of the estrogen receptor alpha (ER-alpha) signaling pathway - cell viability counter screen (AID 743074; calls by dose curve;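 note: HEK293 cells carrying ER-alpha-UAS-bla reporter stimulated with 17beta-estradiol; nearly all actives have a fitted effect of over 45% in size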).
Assay [10] has as its target Estrogen receptor (Homo sapiens) (UniProt P03372). Nature of the assay: qHTS assay to identify small molecule agonists of the estrogen receptor alpha (ER-alpha) signaling pathway (AID 743075; calls by dose curve;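 note: HEK293 GripTite cells with ER-alpha and UAS-driven beta-lactamase reporter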; note: potency is the fitted concentration of half-maximal effect).
Assay [11] has the same target. In words: qHTS assay to identify small molecule agonists of the estrogen receptor alpha (ER-alpha) signaling pathway using the BG1 cell line (AID 743079). Note: nearly all actives have a fitted effect of over 20% in size. Note: potency is the fitted concentration of half-maximal effect.
The nature of assay [12]: qHTS assay to identify small molecule antagonists of the estrogen receptor alpha (ER-alpha) signaling pathway using the BG1 cell line (AID 743080; calls by dose curve; note: series mostly up to about 70 µM; nearly all actives have a fitted effect of over 25% in size). The method in brief: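 Antagonist mode: compounds in DMSO were pinned onto BG1-Luc-4E2 cells alongside 17beta-estradiol agonist, incubated 21.5 h, and ERE-driven luciferase measured with ONE-Glo. Cytotoxicity was multiplexed using CellTiter-Fluor fluorescence.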

A short description of assay [13]: qHTS assay to identify small molecule antagonists of the estrogen receptor alpha (ER-alpha) signaling pathway using the BG1 cell line - cell viability counter screen (AID 743081).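 Note: compound given together with 17beta-estradiol as the ER stimulus; series mostly up to about 70 µM; nearly all actives have a fitted effect of over 45% in size.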
Assay [14] in a line: qHTS assay to identify small molecule that activate the aryl hydrocarbon receptor (AhR) signaling pathway - cell viability counter screen (AID 743086). The method in brief:
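HepG2-AhR-luc (HG2L7.5c1) cells, 4000/well, treated 24 h at 37 C with compound; viability measured as CellTiter-Fluor fluorescence after 30 min in the same wells as the luciferase read.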

Assay [15] deals with Peroxisome proliferator-activated receptor gamma (Homo sapiens) (UniProt P37231). Nature of the assay: qHTS assay to identify small molecule agonists of the peroxisome proliferator-activated receptor gamma (PPARg) signaling pathway (AID 743094; active = well fitted activation curve with a large enough effect in the signal ratio in the repeat runs, not every such curve was filed as active; inconclusive = weak or mixed curves, or effect the other way; inactive = no such curve, though single readings can be large or run the other way; the % refers to the signal ratio). The method in brief: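 Beta-lactamase FRET fluorescence was the read-out after a 1 h room-temperature substrate step, following 17 h compound treatment at 37C of HEK293H cells expressing a UAS-driven bla reporter responsive to PPARg.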
Chain of Peroxisome proliferator-activated receptor gamma (Homo sapiens) (P37231 whole entry, looked up): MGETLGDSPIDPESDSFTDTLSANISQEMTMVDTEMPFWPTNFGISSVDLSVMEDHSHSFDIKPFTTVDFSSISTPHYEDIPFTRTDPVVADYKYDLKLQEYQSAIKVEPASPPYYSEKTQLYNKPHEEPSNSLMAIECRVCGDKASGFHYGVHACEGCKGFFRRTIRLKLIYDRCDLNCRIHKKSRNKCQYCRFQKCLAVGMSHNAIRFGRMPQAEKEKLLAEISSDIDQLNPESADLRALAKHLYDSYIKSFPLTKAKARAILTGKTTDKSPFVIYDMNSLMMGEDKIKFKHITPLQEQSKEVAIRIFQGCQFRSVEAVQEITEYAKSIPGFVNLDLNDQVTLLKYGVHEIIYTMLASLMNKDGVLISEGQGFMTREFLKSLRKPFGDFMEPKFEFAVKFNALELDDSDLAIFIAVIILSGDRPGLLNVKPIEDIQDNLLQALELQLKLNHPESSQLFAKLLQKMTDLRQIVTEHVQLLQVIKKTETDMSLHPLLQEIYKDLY

Assay [16] concerns the target Nuclear receptor subfamily 1 group I member 2 (Homo sapiens) (UniProt O75469). Nature of the assay: CYP3A4 induction through human pregnane X receptor (PXR) by small molecules, qHTS assay (AID 1346984). Note: nearly all actives have a fitted effect of over 40% in size. The method in brief:
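Luminescence readout: luciferase signal after One-Glo (30 min, room temperature), following 3 h at 37C with 3uM final Luciferin-IPA P450 substrate. Cells were DPX-2 (HepG2, PXR/CYP3A4-luc co-transfected) dosed for 24 h.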

Assay [17] in a line: qHTS assay for small molecule agonists of the p53 signaling pathway - cell viability (AID 651633; calls by dose curve; note: nearly all actives have a fitted effect of over 30% in size; note: potency is the fitted concentration of half-maximal effect). The method in brief: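 p53RE-bla cells were treated with compound for 16 hours at 37 C. Cytotoxicity was then measured as CellTiter-Glo luminescence after 30 min at room temperature.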
Assay [18] is described as follows: qHTS assay to test for compound auto fluorescence at 535 nm (green) in HepG2 cell free culture (AID 720686).
A short description of assay [19]: qHTS assay for identifying genotoxic compounds that show differential cytotoxicity against isogenic chicken DT40 cell lines with known DNA damage response pathways - wild type cell line (AID 743012). Note: nearly all actives have a fitted effect of over 60% in size. Note: potency is the fitted concentration of half-maximal effect. The method in brief: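 Wild type DT40, 300 cells/well, ~0.5 h settle at 37 C/5% CO2; compounds in DMSO added by pintool; 40 h at 37 C/5% CO2; CellTiter-Glo, 30 min RT; luminescence.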

Assay [20] concerns the target Glucocorticoid receptor (Homo sapiens) (UniProt P04150). Nature of the assay: qHTS assay to identify small molecule agonists of the glucocorticoid receptor (GR) signaling pathway (AID 720691; active = well fitted activation curve with a large enough effect in the signal ratio in the repeat runs, not every such curve was filed as active; inconclusive = weak or mixed curves, or effect the other way; inactive = no such curve, though single readings can be large or run the other way; the % refers to the signal ratio). The method in brief:
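Fluorescence intensity from LiveBLAzer B/G FRET substrate (2 h, room temperature) reports beta-lactamase expression driven by the glucocorticoid response element in GR-bla HeLa cells after 18 h compound exposure at 37 C.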

Chain of Estrogen receptor (Homo sapiens) (P03372 whole entry, looked up): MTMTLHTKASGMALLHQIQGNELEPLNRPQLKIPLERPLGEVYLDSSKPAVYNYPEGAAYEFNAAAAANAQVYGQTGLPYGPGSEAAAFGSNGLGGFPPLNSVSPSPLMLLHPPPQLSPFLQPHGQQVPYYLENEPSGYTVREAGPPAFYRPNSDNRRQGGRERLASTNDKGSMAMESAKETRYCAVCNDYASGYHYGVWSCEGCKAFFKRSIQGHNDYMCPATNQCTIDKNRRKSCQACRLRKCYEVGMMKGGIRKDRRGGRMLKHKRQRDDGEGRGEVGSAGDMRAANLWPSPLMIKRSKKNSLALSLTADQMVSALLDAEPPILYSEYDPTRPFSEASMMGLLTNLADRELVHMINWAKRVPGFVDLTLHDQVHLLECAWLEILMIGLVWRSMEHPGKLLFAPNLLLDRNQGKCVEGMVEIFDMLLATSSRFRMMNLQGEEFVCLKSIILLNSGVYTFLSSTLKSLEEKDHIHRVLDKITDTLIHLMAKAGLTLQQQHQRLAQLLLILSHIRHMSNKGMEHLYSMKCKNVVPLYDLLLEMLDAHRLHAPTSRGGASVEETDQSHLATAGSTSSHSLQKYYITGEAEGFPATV
Chain of Glucocorticoid receptor (Homo sapiens) (P04150 whole entry, looked up): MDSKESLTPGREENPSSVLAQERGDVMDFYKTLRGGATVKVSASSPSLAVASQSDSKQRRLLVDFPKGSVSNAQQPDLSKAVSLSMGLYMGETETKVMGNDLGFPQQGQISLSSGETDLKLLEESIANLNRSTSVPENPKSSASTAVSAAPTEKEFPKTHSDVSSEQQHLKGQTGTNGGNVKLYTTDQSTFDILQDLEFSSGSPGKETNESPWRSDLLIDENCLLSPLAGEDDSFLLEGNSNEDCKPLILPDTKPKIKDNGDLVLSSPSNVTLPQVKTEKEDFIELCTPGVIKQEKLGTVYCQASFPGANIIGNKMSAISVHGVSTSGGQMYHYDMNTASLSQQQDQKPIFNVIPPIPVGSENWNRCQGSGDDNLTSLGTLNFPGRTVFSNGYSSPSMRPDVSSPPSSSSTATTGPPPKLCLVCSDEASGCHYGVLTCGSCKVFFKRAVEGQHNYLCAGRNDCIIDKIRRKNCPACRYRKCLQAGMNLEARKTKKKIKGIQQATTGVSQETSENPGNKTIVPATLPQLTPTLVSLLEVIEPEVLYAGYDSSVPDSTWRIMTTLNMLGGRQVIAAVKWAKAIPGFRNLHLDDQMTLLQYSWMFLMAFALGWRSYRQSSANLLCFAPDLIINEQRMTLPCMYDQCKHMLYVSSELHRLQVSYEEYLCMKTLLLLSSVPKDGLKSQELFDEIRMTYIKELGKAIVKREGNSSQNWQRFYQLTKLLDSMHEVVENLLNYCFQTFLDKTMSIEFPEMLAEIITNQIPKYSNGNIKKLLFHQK

On to `CCCC(C)C1(CC)C(=O)NC(=O)NC1=O` (stereo unspecified), for which the Potency entry in assay [1], in [3], in assay [4], in [5], in [6] and in assay [7] was “inactive” throughout. For the same compound, the Potency entry in assay [8], in assay [9], in assay [10], in assay [11], in assay [12] and in assay [13] was “inactive” in each case. The Potency entry in [14], in assay [15] and in assay [16] was “inactive” each time. Moreover, the call in assay [2] was inactive.

Take `CCCCCc1cc(O)c2c(c1)OC(C)(C)[C@@H]1CCC(C)=C[C@@H]21`: the Potency was 23.7 µM (active) in [17], 9.44 µM (active) in assay [19], 13.3 µM (active) in assay [3] and 16.8 µM (active) in [7]. For the same compound, the Potency result in [1], in assay [18], in [6], in assay [9], in assay [10] and in assay [12] was “inactive” each time. The Potency result in assay [13], in [14] and in assay [16] was “inactive” each time.

Turning to `C[C@]12CC[C@H]3[C@@H](CCC4=CC(=O)CC[C@@]43C)[C@@H]1CC[C@H]2O`, the Potency result in assay [1], in [18], in [5], in [6], in [8] and in [9] was “inactive” each time. The Potency result in [13], in assay [14], in assay [15] and in [16] was “inactive” throughout. Moreover, the result in [2] was inactive. Moreover, the Potency in [19] is 23.7 µM (active); in assay [4] it was 29.8 µM (active).

With `COC(=O)[C@@H]1[C@H]2CC[C@@H](C[C@H]1OC(=O)c1ccccc1)N2C`, the Potency entry in assay [1], in assay [18], in assay [19], in assay [3], in assay [4] and in assay [5] was “inactive” throughout. Besides, the Potency entry in assay [6], in assay [7], in assay [8], in [9], in assay [10] and in assay [11] was “inactive” each time. The Potency result in [12], in [13], in [14], in [15] and in [16] was “inactive” each time. For the same compound, the call in [2] was inactive.

As for `C[C@]12C[C@H]3S[C@H]3C[C@@H]1CC[C@@H]1[C@@H]2CC[C@]2(C)[C@@H](O)CC[C@@H]12`, the Potency result in [1], in assay [18], in [20], in [3], in [6] and in assay [7] was “inactive” throughout. Further, the Potency result in assay [8], in assay [9], in assay [13], in [14], in assay [15] and in [16] was “inactive” throughout. Further, the outcome in assay [2] was inactive. Moreover, the Potency in assay [10] is 0.256 µM [inconclusive] (active); in assay [11], 0.143 µM (active).

For the compound `CC1(C)[C@H](C=C(Cl)Cl)[C@H]1C(=O)OCc1c(F)c(F)cc(F)c1F`, the Potency result in assay [17], in [18], in [20], in assay [19], in assay [4] and in assay [6] was “inactive” each time. The Potency entry in [7], in assay [8], in [9], in assay [10], in assay [11] and in assay [12] was “inactive” each time. For the same compound, the Potency result in assay [13], in [14] and in assay [16] was “inactive” in each case. The compound was called inactive in [2].
